# Reference: PubChem BioAssay (NCI)
# About 83,000 compounds went through this panel and 20% of them were active in at least one assay; those are over-represented in the sample as a whole.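 Negative percent growth values reflect cell death: -40 means 40% of the cells present at the start died, and -100 means all died.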 Values without a mark were called inactive. Active and inactive are the calls of the source. Rule for the calls: active = growth percent below 10; inactive = the rest.
# Test system: OVCAR-4 ovarian
# Test: NCI-60 one-dose screen, 48 h (100 = growth as untreated, 0 = no growth, -100 = all killed)
# Details: 10 µM unless noted
row,Structure (SMILES),growth
1,O=C(Nc1ccccc1)Oc1cccc2cccnc12,76.8%
2,O=c1[nH]c(-c2ccccn2)nc2sc3c(c12)CCCCCC3,28%
3,CC(=O)N(CC(O)CO)c1c(I)c(C(=O)NCCO)c(I)c(C(=O)NCC(O)CO)c1I (centres undefined),102%
4,COc1ccc(-c2nc3sc(C)nn3c2-c2nc3cc(C)c(C)cc3[nH]2)cc1,94.1%
5,O=C(C[Si](CC(=O)c1cccc(C(F)(F)F)c1)CC(=O)c1cccc(C(F)(F)F)c1)c1cccc(C(F)(F)F)c1,88.3%
6,Cc1ccc(C2SCC(=O)N2NC(=O)c2[nH]c3ccc(F)cc3c2-c2ccccc2)cc1 (centres undefined),79.7%
7,CCCCCCCCCCCCSC1=CC(=O)C=CC1=O,57.1%
8,O=C1/C(=C/c2ccc(Oc3ccccc3)cc2)N=C(c2ccccc2)N1CCc1cccs1,78%
9,COc1ccc(Nc2[nH]n(C3=Nc4ccccc4Sc4ccccc43)c(=O)c2C#N)cc1,47.5%
10,FC(F)(F)c1cc(CNc2ncc(Br)c(Cl)n2)cc(C(F)(F)F)c1,102%
11,COc1cc(CNCCCN2C(=O)c3ccc4c5c(ccc(c35)C2=O)C(=O)N(CCCNCc2cc(OC)c(OC)c(OC)c2)C4=O)cc(OC)c1OC,-97% (active)
12,CCCCc1ccc(C(O)(CCN2CC3CCC(CC3)C2)c2ccccc2)cc1 (centres undefined),97%
13,CC(C)NCC(O)COc1ccc(CCOCC2CC2)cc1 (centres undefined),82.5%
14,Oc1cccc(Nc2nc(-c3ccccn3)cs2)c1,101%
15,O=C(O)CCN1CCN(c2cccc(Cl)c2)CC1,92%
16,CCCCC(CCCC)(S(=O)(=O)CC)S(=O)(=O)CC,110%
17,COc1ccc(/C=C2\CN(Cc3cn(CCCNc4ccnc5cc(Cl)ccc45)nn3)C/C(=C\c3ccc(OC)cc3)C2=O)cc1,55.1%
18,Cn1c2c(cc(S(=O)(=O)c3ccccc3)c1=O)CCc1c-2cnn1-c1cccc(Cl)c1,60.9%
19,CCOc1ccc(-c2cnnn2-c2nonc2-n2cccc2)cc1,39.6%

row,Structure (SMILES),growth
1,COc1ccc(-c2csc3c2-n2cccc2C3=O)cc1O,37.4%
2,O=C1OCC2=C1C(c1ccc3c(c1)OCO3)CC(=O)N2c1cccc(Cl)c1 (centres undefined),93.5%
3,COc1cc2nc(N3CCC[C@H](NC4=CC(=O)c5ccccc5C4=O)C3)nc(N)c2cc1OC,-88% (active)
4,CC1SC(c2ccc(Cl)cc2)N(CCc2cccs2)C1=O (centres undefined),8.71% (active)
5,C[C@@H](Oc1cc(-c2cnn(C3CC4(CNC4)C3)c2)cnc1N)c1c(Cl)ccc(F)c1Cl,48.2%
6,Cc1nn(-c2ccccc2)c2nc3nc4c(c(N)c3c(-c3ccc(Cl)cc3)c12)CCC4,101%
7,COc1ncnc2c1ncn2C/C(Br)=C(\Br)CCl,-47.1% (active)
8,CCOC(=O)C(CC(c1ccccc1)N1CCCCC1)[N+](=O)[O-] (centres undefined),96.5%
9,O=c1nc(NO)[nH]c(=O)n1Cc1ccc(F)cc1,91.5%
10,CCN(CC)CCCNc1ccc(C)c2sc3ccccc3c(=O)c12,64.8%
11,Cn1cc(C(=O)NCCC(=N)N)cc1NC(=O)CN=C(N)N,105%
12,Cc1cc(=O)c2c(C)ccc(C)c2[nH]1,106%
13,COc1ccc(OC2=C(C#N)C(=N)N3c4ccccc4Sc4ccccc4C3N2)cc1 (centres undefined),112%
14,O=c1onc(-c2ccccc2)c2ccccc12,106%
15,O=C1C(Cl)=C(NCCCN2CCOCC2)C(=O)c2ccccc21,77.1%
16,CCCCc1ccc(NC(=O)C(F)(F)F)cc1,114%
17,O=C1CC(c2ccsc2)c2snc(-c3ccc(Cl)cc3)c2N1 (centres undefined),37.5%
18,COc1ccc2nc(-n3nc(C)cc3C)c(-n3nc(C)cc3C)nc2c1,111%

# Test system: SK-OV-3 ovarian
# Test: as above
# Details: 10 µM
row,Structure (SMILES),growth
1,O=C(Nc1ccccc1)Oc1cccc2cccnc12,112%
2,O=c1[nH]c(-c2ccccn2)nc2sc3c(c12)CCCCCC3,45.2%
3,CC(=O)N(CC(O)CO)c1c(I)c(C(=O)NCCO)c(I)c(C(=O)NCC(O)CO)c1I (centres undefined),103%
4,COc1ccc(-c2nc3sc(C)nn3c2-c2nc3cc(C)c(C)cc3[nH]2)cc1,99.5%
5,O=C(C[Si](CC(=O)c1cccc(C(F)(F)F)c1)CC(=O)c1cccc(C(F)(F)F)c1)c1cccc(C(F)(F)F)c1,98.3%
6,Cc1ccc(C2SCC(=O)N2NC(=O)c2[nH]c3ccc(F)cc3c2-c2ccccc2)cc1 (centres undefined),107%
7,CCCCCCCCCCCCSC1=CC(=O)C=CC1=O,82.3%
8,O=C1/C(=C/c2ccc(Oc3ccccc3)cc2)N=C(c2ccccc2)N1CCc1cccs1,106%
9,COc1ccc(Nc2[nH]n(C3=Nc4ccccc4Sc4ccccc43)c(=O)c2C#N)cc1,53.5%
10,FC(F)(F)c1cc(CNc2ncc(Br)c(Cl)n2)cc(C(F)(F)F)c1,92.5%
11,COc1cc(CNCCCN2C(=O)c3ccc4c5c(ccc(c35)C2=O)C(=O)N(CCCNCc2cc(OC)c(OC)c(OC)c2)C4=O)cc(OC)c1OC,-59.6% (active)
12,CCCCc1ccc(C(O)(CCN2CC3CCC(CC3)C2)c2ccccc2)cc1 (centres undefined),91.2%
13,CC(C)NCC(O)COc1ccc(CCOCC2CC2)cc1 (centres undefined),113%
14,Oc1cccc(Nc2nc(-c3ccccn3)cs2)c1,95.2%
15,O=C(O)CCN1CCN(c2cccc(Cl)c2)CC1,104%
16,CCCCC(CCCC)(S(=O)(=O)CC)S(=O)(=O)CC,105%
17,COc1ccc(/C=C2\CN(Cc3cn(CCCNc4ccnc5cc(Cl)ccc45)nn3)C/C(=C\c3ccc(OC)cc3)C2=O)cc1,70.7%
18,Cn1c2c(cc(S(=O)(=O)c3ccccc3)c1=O)CCc1c-2cnn1-c1cccc(Cl)c1,86.8%
19,CCOc1ccc(-c2cnnn2-c2nonc2-n2cccc2)cc1,-1.75% (active)

row,Structure (SMILES),growth
1,COc1ccc(-c2csc3c2-n2cccc2C3=O)cc1O,1.75% (active)
2,O=C1OCC2=C1C(c1ccc3c(c1)OCO3)CC(=O)N2c1cccc(Cl)c1 (centres undefined),97.5%
3,COc1cc2nc(N3CCC[C@H](NC4=CC(=O)c5ccccc5C4=O)C3)nc(N)c2cc1OC,116%
4,CC1SC(c2ccc(Cl)cc2)N(CCc2cccs2)C1=O (centres undefined),5.5% (active)
5,C[C@@H](Oc1cc(-c2cnn(C3CC4(CNC4)C3)c2)cnc1N)c1c(Cl)ccc(F)c1Cl,66.3%
6,Cc1nn(-c2ccccc2)c2nc3nc4c(c(N)c3c(-c3ccc(Cl)cc3)c12)CCC4,98.6%
7,COc1ncnc2c1ncn2C/C(Br)=C(\Br)CCl,148%
8,CCOC(=O)C(CC(c1ccccc1)N1CCCCC1)[N+](=O)[O-] (centres undefined),97.7%
9,O=c1nc(NO)[nH]c(=O)n1Cc1ccc(F)cc1,105%
10,CCN(CC)CCCNc1ccc(C)c2sc3ccccc3c(=O)c12,56.2%
11,Cn1cc(C(=O)NCCC(=N)N)cc1NC(=O)CN=C(N)N,110%
12,Cc1cc(=O)c2c(C)ccc(C)c2[nH]1,107%
13,COc1ccc(OC2=C(C#N)C(=N)N3c4ccccc4Sc4ccccc4C3N2)cc1 (centres undefined),79.3%
14,O=c1onc(-c2ccccc2)c2ccccc12,112%
15,O=C1C(Cl)=C(NCCCN2CCOCC2)C(=O)c2ccccc21,102%
16,CCCCc1ccc(NC(=O)C(F)(F)F)cc1,109%
17,O=C1CC(c2ccsc2)c2snc(-c3ccc(Cl)cc3)c2N1 (centres undefined),-3.45% (active)
18,COc1ccc2nc(-n3nc(C)cc3C)c(-n3nc(C)cc3C)nc2c1,113%
